Assay results taken from PubChem BioAssay (Tox21).
“And” between values parts separate entries of the source, which are not always exact repeats. Identical values can stand only once. The source holds several records for some structures; these can differ, active in one and inactive in another. The source made the active and inactive calls. Unless noted, calls come from the whole dose curve; as a rule, active = well fitted curve in the direction sought with a large enough effect in the repeat runs; inconclusive = weak or mixed curves; inactive = no such curve, though single readings can be large; an effect the other way counts as inactive or inconclusive.

Experiments:
[1] = qHTS assay to identify small molecule antagonists of the thyroid receptor (TR) signaling pathway - cell viability counter screen (AID 743064); note: nearly all actives have a fitted effect of over 50% in size; note: potency is the fitted concentration of half-maximal effect
Summary of the method: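 Counter screen for cytotoxicity: compound plus T3 (1 nM final) on GH3.TRE-Luc cells, 23.5 h at 37 °C, then fluorescence viability readout with CellTiter-Fluor.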

[2] = qHTS assay to identify small molecule antagonists of the thyroid receptor (TR) signaling pathway (AID 743065); note: nearly all actives have a fitted effect of over 55% in size; note: potency is the fitted concentration of half-maximal effect
Summary of the method: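 Antagonism measured as loss of luciferase signal in GH3 cells stably carrying a TRE-luciferase reporter, co-treated with compound and T3 (1 nM final) for 23.5 h at 37 C. Viability was read in the same well by CellTiter-Fluor.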

[3] = system: thyroid hormone receptor (rat, GH3 cells); assay: qHTS assay to identify small molecule agonists of the thyroid receptor (TR) signaling pathway (AID 743066; calls by dose curve)
[4] = qHTS assay to identify small molecule antagonists of the estrogen receptor alpha (ER-alpha) signaling pathway - cell viability counter screen (AID 743074; calls by dose curve;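 note: HEK293 cells carrying ER-alpha-UAS-bla reporter stimulated with 17beta-estradiol; nearly all actives have a fitted effect of over 45% in size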)
[5] = molecular target: Estrogen receptor (Homo sapiens) (UniProt P03372); assay: qHTS assay to identify small molecule agonists of the estrogen receptor alpha (ER-alpha) signaling pathway (AID 743075; calls by dose curve;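 note: HEK293 GripTite cells with ER-alpha and UAS-driven beta-lactamase reporter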; note: potency is the fitted concentration of half-maximal effect)
Estrogen receptor (Homo sapiens), sequence (P03372 whole entry, looked up): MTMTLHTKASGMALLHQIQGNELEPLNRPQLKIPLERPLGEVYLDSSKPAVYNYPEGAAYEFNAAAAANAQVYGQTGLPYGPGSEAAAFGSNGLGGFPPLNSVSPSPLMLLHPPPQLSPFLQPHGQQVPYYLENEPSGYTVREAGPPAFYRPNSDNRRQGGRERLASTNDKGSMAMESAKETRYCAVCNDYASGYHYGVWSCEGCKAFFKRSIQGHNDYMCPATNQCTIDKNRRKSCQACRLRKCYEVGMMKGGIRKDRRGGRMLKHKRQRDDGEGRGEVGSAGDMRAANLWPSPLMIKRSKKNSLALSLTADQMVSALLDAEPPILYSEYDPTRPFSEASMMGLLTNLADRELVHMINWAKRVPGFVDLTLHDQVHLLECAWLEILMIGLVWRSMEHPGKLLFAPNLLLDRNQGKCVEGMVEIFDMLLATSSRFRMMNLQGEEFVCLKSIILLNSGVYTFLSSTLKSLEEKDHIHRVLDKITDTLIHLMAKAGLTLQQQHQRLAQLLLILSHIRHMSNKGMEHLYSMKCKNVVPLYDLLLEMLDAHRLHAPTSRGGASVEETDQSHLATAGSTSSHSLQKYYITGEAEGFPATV

[6] = molecular target: Estrogen receptor (Homo sapiens) (UniProt P03372); assay: qHTS assay to identify small molecule agonists of the estrogen receptor alpha (ER-alpha) signaling pathway using the BG1 cell line (AID 743079); details: BG1Luc4E2 cells, ERE-luciferase agonist, 22 h; activation: at 70.3 µM (top of the series); note: nearly all actives have a fitted effect of over 20% in size
[7] = qHTS assay to identify small molecule antagonists of the estrogen receptor alpha (ER-alpha) signaling pathway using the BG1 cell line (AID 743080; calls by dose curve;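 note: BG1 cells stimulated with 17beta-estradiol alongside compound; nearly all actives have a fitted effect of over 25% in size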)
Summary of the method: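 BG1-Luc-4E2 cells (endogenous full-length ER-alpha, stable 4×ERE-luciferase) were starved 5 days in phenol-red-free medium with 10% charcoal-stripped FBS, plated 24 h, then given compound plus 17beta-estradiol for 21.5 h at 37 C; ONE-Glo luminescence read after 30 min.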

[8] = qHTS assay to identify small molecule antagonists of the estrogen receptor alpha (ER-alpha) signaling pathway using the BG1 cell line - cell viability counter screen (AID 743081);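 note: compound given together with 17beta-estradiol as the ER stimulus; nearly all actives have a fitted effect of over 45% in size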
Aromatase (Homo sapiens) = Aromatase (Homo sapiens) (UniProt P11511); assay: qHTS assay to identify aromatase inhibitors (AID 743083); note: nearly all actives have a fitted effect of over 55% in size; note: potency is the fitted concentration of half-maximal effect
Aromatase (Homo sapiens), sequence (P11511 whole entry, looked up): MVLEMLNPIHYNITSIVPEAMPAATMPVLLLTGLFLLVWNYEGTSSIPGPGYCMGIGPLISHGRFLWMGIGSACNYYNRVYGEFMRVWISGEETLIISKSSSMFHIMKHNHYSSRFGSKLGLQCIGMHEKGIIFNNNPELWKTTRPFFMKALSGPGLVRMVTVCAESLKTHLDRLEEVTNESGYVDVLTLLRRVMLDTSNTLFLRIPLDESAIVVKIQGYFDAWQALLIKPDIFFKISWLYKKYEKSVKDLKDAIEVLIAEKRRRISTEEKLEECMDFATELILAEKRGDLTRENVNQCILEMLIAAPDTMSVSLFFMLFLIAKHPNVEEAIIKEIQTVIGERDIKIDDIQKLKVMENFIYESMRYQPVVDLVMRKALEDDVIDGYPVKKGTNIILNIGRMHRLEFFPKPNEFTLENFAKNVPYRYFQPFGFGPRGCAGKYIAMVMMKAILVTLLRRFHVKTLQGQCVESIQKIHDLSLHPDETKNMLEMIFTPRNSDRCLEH

[9] = qHTS assay to identify aromatase inhibitors - cell viability counter screen (AID 743084);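 note: cells stimulated with testosterone during compound exposure; nearly all actives have a fitted effect of over 55% in size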; note: potency is the fitted concentration of half-maximal effect
[10] = molecular target: Aryl hydrocarbon receptor (Homo sapiens) (UniProt P35869); assay: qHTS assay to identify small molecule that activate the aryl hydrocarbon receptor (AhR) signaling pathway (AID 743085);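 note: HG2L7.5c1 human HepG2 liver cells with stably integrated DRE-driven firefly reporter; nearly all actives have a fitted effect of over 15% in size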
Aryl hydrocarbon receptor (Homo sapiens), sequence (P35869 whole entry, looked up): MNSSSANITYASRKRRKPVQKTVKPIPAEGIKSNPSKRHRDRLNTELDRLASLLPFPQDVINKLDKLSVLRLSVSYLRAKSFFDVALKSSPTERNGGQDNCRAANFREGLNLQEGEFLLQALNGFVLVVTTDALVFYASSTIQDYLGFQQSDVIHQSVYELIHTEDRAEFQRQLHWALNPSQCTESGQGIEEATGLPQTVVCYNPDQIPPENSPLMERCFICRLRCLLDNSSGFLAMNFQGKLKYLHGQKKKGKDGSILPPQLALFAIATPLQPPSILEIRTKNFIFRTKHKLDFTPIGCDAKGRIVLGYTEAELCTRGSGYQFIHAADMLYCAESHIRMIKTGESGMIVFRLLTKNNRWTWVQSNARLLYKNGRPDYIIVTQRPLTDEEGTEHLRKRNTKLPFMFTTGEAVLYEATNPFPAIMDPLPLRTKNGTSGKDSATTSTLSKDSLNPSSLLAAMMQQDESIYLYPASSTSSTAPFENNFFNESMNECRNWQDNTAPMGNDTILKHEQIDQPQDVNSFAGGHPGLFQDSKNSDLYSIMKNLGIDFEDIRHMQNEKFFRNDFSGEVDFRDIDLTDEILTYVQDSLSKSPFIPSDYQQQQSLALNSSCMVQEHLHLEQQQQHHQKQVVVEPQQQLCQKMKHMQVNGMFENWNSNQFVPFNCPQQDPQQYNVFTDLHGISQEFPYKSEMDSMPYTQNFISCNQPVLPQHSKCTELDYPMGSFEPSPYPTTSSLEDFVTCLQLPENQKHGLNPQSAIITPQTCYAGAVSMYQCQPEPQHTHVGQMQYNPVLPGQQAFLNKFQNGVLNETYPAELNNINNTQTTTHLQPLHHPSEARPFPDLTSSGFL
Summary of the method: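 Measured in HG2L7.5c1 cells: CellTiter-Fluor signal (30 min incubation, 37C) for viability, then luciferase luminescence (30 min, room temperature). Compound contact time was 24 h at 37C, following a 5 h pre-incubation.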

[11] = qHTS assay to identify small molecule that activate the aryl hydrocarbon receptor (AhR) signaling pathway - cell viability counter screen (AID 743086);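 note: HepG2 liver cells carrying the AhR DRE luciferase reporter; nearly all actives have a fitted effect of over 45% in size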
Summary of the method: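 Cytotoxicity counter screen: CellTiter-Fluor signal (30 min, 37 C) in 4000 HepG2 cells/well carrying the DRE-luciferase reporter, following 24 h compound exposure at 37 C.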

[12] = molecular target: Peroxisome proliferator-activated receptor gamma (Homo sapiens) (UniProt P37231); assay: qHTS assay to identify small molecule agonists of the peroxisome proliferator-activated receptor gamma (PPARg) signaling pathway (AID 743094; active = well fitted activation curve with a large enough effect in the signal ratio in the repeat runs, not every such curve was filed as active; inconclusive = weak or mixed curves, or effect the other way; inactive = no such curve, though single readings can be large or run the other way; the % refers to the signal ratio)
Peroxisome proliferator-activated receptor gamma (Homo sapiens), sequence (P37231 whole entry, looked up): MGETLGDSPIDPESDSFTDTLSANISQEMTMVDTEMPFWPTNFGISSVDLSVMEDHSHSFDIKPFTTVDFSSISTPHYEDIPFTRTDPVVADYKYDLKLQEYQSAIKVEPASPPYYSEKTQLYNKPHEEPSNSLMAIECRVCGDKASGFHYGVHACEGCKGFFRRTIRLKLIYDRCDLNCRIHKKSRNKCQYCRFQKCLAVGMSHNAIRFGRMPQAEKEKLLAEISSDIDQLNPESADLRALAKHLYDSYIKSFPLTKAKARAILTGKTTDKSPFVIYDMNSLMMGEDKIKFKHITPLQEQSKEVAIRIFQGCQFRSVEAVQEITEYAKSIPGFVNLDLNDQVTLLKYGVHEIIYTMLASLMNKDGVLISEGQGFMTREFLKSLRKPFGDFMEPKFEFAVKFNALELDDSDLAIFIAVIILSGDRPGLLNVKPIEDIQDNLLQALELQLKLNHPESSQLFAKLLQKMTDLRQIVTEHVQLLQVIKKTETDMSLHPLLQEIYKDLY
Summary of the method: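 Following 5 h plating at 37C, PPARg-bla HEK293H cells receive compound or DMSO for 17 h; fluorescence intensity is recorded after LiveBLAzer B/G loading for 1 h at room temperature.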

[13] = qHTS assay to identify small molecule antagonists of the peroxisome proliferator-activated receptor gamma (PPARg) signaling pathway - cell viability counter screen (AID 743194); details: Potency: co-treated with 50 nM rosiglitazone unless noted; note: nearly all actives have a fitted effect of over 55% in size; note: potency is the fitted concentration of half-maximal effect
Summary of the method: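 Viability was measured as CellTiter-Glo luminescence in GeneBLAzer PPARg UAS-bla HEK293H cells. These cells had been exposed 17 h at 37 C to compounds together with rosiglitazone at 50 nM final, with the beta-lactamase readout taken in the same wells.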

[14] = qHTS assay for small molecule agonists of the antioxidant response element (ARE) signaling pathway - cell viability counter screen (AID 743203; calls by dose curve; note: nearly all actives have a fitted effect of over 55% in size; note: potency is the fitted concentration of half-maximal effect)
Summary of the method: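 Compounds in DMSO were pinned onto ARE-bla HepG2 cells plated 5 hrs earlier at 2,000 cells/well. Sixteen hours later at 37C/5% CO2, CellTiter-Glo was added and luminescence measured after 30 min at room temperature.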

[15] = molecular target: Estrogen receptor (Homo sapiens) (UniProt P03372); assay: qHTS assay to identify small molecule antagonists of the estrogen receptor alpha (ER-alpha) signaling pathway (AID 743069; active = well fitted curve in the direction sought with a large enough effect in the signal ratio in the repeat runs, not every such curve was filed as active; inconclusive = weak or mixed curves, or effect the other way; inactive = no such curve, though single readings can be large or run the other way; the % refers to the signal ratio; note: potency is the fitted concentration of half-maximal effect)
Summary of the method: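 ER-alpha-UAS-bla GripTite HEK293 line; 2% charcoal-stripped FBS overnight; plated, 4 hr 37C/5% CO2; cpd in DMSO + 17beta-estradiol, 18 hr 37C; LiveBLAzer B/G FRET substrate 2 hr RT; fluorescence intensity.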

[16] = qHTS assay for small molecule activators of the heat shock response signaling pathway - cell viability counter screen (AID 743209); note: nearly all actives have a fitted effect of over 50% in size
Summary of the method: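 Counter screen for cytotoxicity in HeLa HSE-bla reporter cells. Treatment was 5 h at 37 C; viability was detected by luminescent ATP assay (CellTiter-Glo) in the same wells as the beta-lactamase read.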

[17] = qHTS assay for small molecule activators of the heat shock response signaling pathway (AID 743210; active = well fitted activation curve with a large enough effect in the signal ratio in the repeat runs, with a control signal flat, not every such curve was filed as active; inconclusive = weak or mixed curves; the % refers to the signal ratio;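 note: HeLa cells with beta-lactamase reporter driven by heat shock elements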)
Summary of the method: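 HeLa HSE-bla cells, overnight plating; cpd in DMSO 5 h, 37 C; LiveBLAzer B/G FRET substrate 2.5 h RT; fluorescence intensity read.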

[18] = molecular target: Peroxisome proliferator-activated receptor gamma (Homo sapiens) (UniProt P37231); assay: qHTS assay to identify small molecule antagonists of the peroxisome proliferator-activated receptor gamma (PPARg) signaling pathway (AID 743191; calls by dose curve; note: nearly all actives have a fitted effect of over 30% in size)
Summary of the method: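 Beta-lactamase reporter under UAS control in HEK293H PPARg-bla cells; compound treatment 17 h at 37C. Read-out: fluorescence intensity after 1 h room-temperature incubation with LiveBLAzer B/G FRET substrate.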

[19] = qHTS assay for small molecule agonists of the antioxidant response element (ARE) signaling pathway (AID 743202; active = well fitted activation curve with a large enough effect in the signal ratio in the repeat runs, not every such curve was filed as active; inconclusive = weak or mixed curves, or effect the other way; inactive = no such curve, though single readings can be large or run the other way; the % refers to the signal ratio)
Summary of the method: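 Quantitative high-throughput format in HepG2 cells bearing an integrated ARE-beta-lactamase reporter. Compound exposure lasted 16 h at 37 C, and fluorescence was read 2 h after adding LiveBLAzer B/G substrate at room temperature.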
% is set by controls: 0 for no effect and ±100 for the full control effect.

CCCCC/C=C\C/C=C\C/C=C\C/C=C\CCCC(=O)NCC(=O)O
inactive: activity change, negative = cytotoxic [1] 12.7% [at 8.44 µM] | activity, negative = inhibition [2] 6.65% [at 8.44 µM] | activation [3] 2.19% [at 8.08 µM] | activity, negative = cytotoxicity [4] -15.9% [at 6.72 µM] | activation [5] -3.03% [at 6.71 µM] | activation [6] 2.37% [at 8.47 µM] | activity change, negative = inhibition [7] 0.823% [at 8.47 µM] | activity change, negative = cytotoxicity [8] 0.607% [at 8.47 µM] | activity, negative = inhibition (Aromatase (Homo sapiens)) 4.53% [at 8.47 µM] | activity change, negative = cytotoxicity [9] -2.83% [at 8.47 µM] | activation [10] -2.57% [at 8.47 µM] | viability change, negative = cytotoxic [11] 8.28% [at 8.47 µM] | activation [12] -0.604% [at 7.08 µM] | Potency [13] | Potency [14]

O=C1C(Cl)=C(Cl)C(=O)C(Cl)=C1Cl
inactive and 13.7 µM (active): Potency [14]
active: Potency [1] 15.3 µM and 13.7 µM | Potency [2] 9.65 µM and 5.45 µM | Potency [15] 54.9 µM [inconclusive] | Potency [5] 43.7 µM [activator] | Potency (Aromatase (Homo sapiens)) 9.65 µM and 9.69 µM | Potency [9] 10.8 µM and 13.7 µM | Potency [13] 6.92 µM
inactive: Potency [3] | Potency [4] | Potency [6] | Potency [7] | Potency [8] | Potency [11] | Potency [16]

CNC(=O)CSP(=O)(OC)OC
inactive: Potency [1] | Potency [2] | Potency [3] | Potency [15] | Potency [4] | Potency [5] | Potency [6] | Potency [7] | Potency [8] | Potency (Aromatase (Homo sapiens)) | Potency [9] | Potency [10] | Potency [12] | Potency [13] | Potency [14] | Potency [16] | Potency [17]

O=[N+]([O-])c1ccc(CCl)cc1
inactive: Potency [1] | Potency [2] | Potency [3] | Potency [15] | Potency [4] | Potency [5] | Potency [6] | Potency [8] | Potency (Aromatase (Homo sapiens)) | Potency [9] | Potency [10] | Potency [11] | Potency [12] | Potency [14] | Potency [16] | Potency [17]

ClCBr
inactive: Potency [1] | Potency [2] | Potency [3] | Potency [15] | Potency [4] | Potency [5] | Potency [7] | Potency [8] | Potency (Aromatase (Homo sapiens)) | Potency [9] | Potency [10] | Potency [11] | Potency [12] | Potency [18] | Potency [13] | Potency [14] | Potency [16] | Potency [17]

O=P(Cl)(Cl)Cl
inactive: Potency [1] | Potency [2] | Potency [3] | Potency [15] | Potency [4] | Potency [5] | Potency [6] | Potency [7] | Potency [8] | Potency (Aromatase (Homo sapiens)) | Potency [9] | Potency [10] | Potency [11] | Potency [12] | Potency [18] | Potency [13] | Potency [19] | Potency [14] | Potency [16] | Potency [17]
